{"source": "PubChem BioAssay AID588342", "about": "(National Center for Advancing Translational Sciences (NCATS), 2011)", "note": "About 25,000 (6.9%) of roughly 360,000 compounds were called active. A call without a number means that no potency is given here. Roughly 9% stayed inconclusive and do not appear here. Calls come from the whole dose curve; as a rule, active = well fitted inhibition curve with a large enough effect; inconclusive = small, poorly fitted or top-dose-only effect; inactive = flat fitted curve, though single readings scatter. Many of the other results were omitted from the sample, so actives are more common in it than they were. Potency is the fitted concentration of half-maximal effect."}
{"target": "Luciferin 4-monooxygenase (Photinus pyralis) (UniProt P08659)", "sequence (P08659 whole entry, looked up)": "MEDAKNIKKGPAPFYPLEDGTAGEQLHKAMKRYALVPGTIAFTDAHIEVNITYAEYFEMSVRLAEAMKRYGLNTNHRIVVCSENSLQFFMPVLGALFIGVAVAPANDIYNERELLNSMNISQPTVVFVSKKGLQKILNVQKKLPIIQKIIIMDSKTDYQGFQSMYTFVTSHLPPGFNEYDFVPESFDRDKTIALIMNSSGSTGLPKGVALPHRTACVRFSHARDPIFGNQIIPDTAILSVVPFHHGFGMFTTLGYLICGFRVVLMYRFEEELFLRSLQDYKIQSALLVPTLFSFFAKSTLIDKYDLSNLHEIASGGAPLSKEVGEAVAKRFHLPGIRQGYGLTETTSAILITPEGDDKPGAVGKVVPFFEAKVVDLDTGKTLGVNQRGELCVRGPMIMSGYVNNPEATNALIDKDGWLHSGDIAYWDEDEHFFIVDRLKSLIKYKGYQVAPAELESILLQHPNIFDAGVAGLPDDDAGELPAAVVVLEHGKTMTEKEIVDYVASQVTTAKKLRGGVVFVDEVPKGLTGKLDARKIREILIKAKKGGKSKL", "assay": "qHTS profiling assay for firefly luciferase inhibitor/activator using purifed enzyme and Km concentrations of substrates (counterscreen for miR-21 project); note: nearly all actives have a fitted effect of over 55% in size", "conditions": "purified FLuc, luminescence inhibition; series mostly up to 57.5 µM", "in_short": "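Purified P. pyralis luciferase, 10 nM final, with Km-level 10 uM D-luciferin and 10 uM ATP in 50 mM Tris acetate pH 7.5, 10 mM Mg acetate, 0.01% Tween-20, 0.05% BSA; 6-point qHTS titration about 60 µM downward; luminescence read.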"}
{"smiles": "C/C(=N\\Nc1ccc(S(N)(=O)=O)cc1[N+](=O)[O-])c1cccs1", "Potency": "inactive"}
{"smiles": "Cc1[nH]n(-c2ccccc2)c(=O)c1N=Nc1ccccc1C(=O)N1CCCCC1", "Potency": "inactive"}
{"smiles": "O=C(NCCC1=CCCCC1)c1ccc(-n2cncn2)cc1", "Potency": "15.1 µM (active)"}
{"smiles": "CCc1ccc(NC(=O)N2CCc3ccccc3C2)cc1", "Potency": "12 µM (active)"}
{"smiles": "N#Cc1ccc(CN2CCN(CC(=O)Nc3ccccc3C(=O)NC3CC3)CC2)cc1", "Potency": "inactive"}
{"smiles": "CCOc1ccc(-c2nnn(CC(=O)N3CCN(c4ccc(OC)cc4)CC3)n2)cc1OCC", "Potency": "inactive"}
{"smiles": "O=C(CC1Oc2ccccc2NC1=O)NCc1ccc(F)cc1", "note": "(stereo not given)", "Potency": "inactive"}
{"smiles": "COc1cccc(Cn2c(CNS(=O)(=O)c3ccc(Cl)s3)nc3cccnc32)c1", "Potency": "inactive"}
{"smiles": "O=C(Nc1ccncc1)c1ccc([N+](=O)[O-])cc1Cl", "Potency": "inactive"}
{"smiles": "Cc1csc(NC(=O)CSc2nnc(-c3cccnc3)o2)n1", "Potency": "inactive"}
{"smiles": "Cc1ccc(C(=O)OCC(=O)NCc2cc(C)c(O)c(C)c2)cc1S(=O)(=O)N1CCCCC1", "Potency": "inactive"}
{"smiles": "COc1ccc([C@H]2CC(=O)C=C(c3ccc(OC(F)(F)F)cc3)C2)cc1OC", "Potency": "inactive"}
{"smiles": "CCOC(=O)c1nc(Nc2ccc(C(=O)OC)cc2)c2ccccc2n1", "Potency": "inactive"}
{"smiles": "O=C(NCCC1=CCCCC1)c1ccc2c(c1)N(Cc1ccccc1F)C(=O)c1ccccc1S2(=O)=O", "Potency": "inactive"}
{"smiles": "CCOc1ccccc1NC(=O)Cc1cccs1", "Potency": "inactive"}
{"smiles": "Cc1cccc(C)c1Nc1nnc(SCC(=O)Nc2sccc2C#N)s1", "Potency": "inactive"}
{"smiles": "CN1C(=O)c2cccc3c(N)ccc(c23)C1=O", "Potency": "inactive"}
{"smiles": "COc1ccc(C(=O)CSc2nnnn2C)c(OC)c1", "Potency": "inactive"}
{"smiles": "Cc1cccc(OCC(=O)Nc2ccccc2F)c1", "Potency": "21.3 µM (active)"}
{"smiles": "Cc1c(C(=O)OC(C)C)sc(NC(=O)c2cccnc2)c1C#N", "Potency": "6.75 µM (active)"}
{"smiles": "COc1ccccc1CNC(=O)c1ccc(NC(=O)N2CC(C)Sc3ccccc32)cc1", "note": "(stereo not given)", "Potency": "inactive"}
{"smiles": "Nc1c(Cl)cc(-c2csc(N3CCCC3c3nc4cc(Cl)c(Cl)cc4n3CCOCCO)n2)cc1Cl", "note": "(stereo not given)", "Potency": "inactive"}
{"smiles": "O=C(/C(=C/c1cccc(Cl)c1)c1nc2ccccc2[nH]1)c1ccccc1", "Potency": "inactive"}
{"smiles": "O=C(/C=C/c1c(F)cccc1Cl)Nc1nn[nH]n1", "Potency": "inactive"}
{"smiles": "CC(=O)Nc1cc(C(=O)NCc2ccc(F)cc2)ccc1Sc1ccc(F)cc1", "Potency": "inactive"}
{"smiles": "COC(=O)c1cc(=O)n(-c2c(Cl)cc(C(F)(F)F)cc2Cl)[nH]1", "Potency": "inactive"}
{"smiles": "CC(C)(C)NC(=O)NC(=O)COC(=O)CCC1CCCCC1", "Potency": "inactive"}
{"smiles": "Cc1ccc(C)c(C(=O)COC(=O)Cn2[nH]c(=O)c3ccccc3c2=O)c1", "Potency": "inactive"}
{"smiles": "O=C(Nc1nnc(Cc2ccccc2)s1)c1cnccn1", "Potency": "inactive"}
{"smiles": "Cc1ccc(NC(=O)CN(C)C(=O)c2ccc(Br)o2)cc1", "Potency": "inactive"}
{"smiles": "Cc1ccc(OC(=O)CCC(=O)Nc2ccc(Br)cc2)cc1", "Potency": "inactive"}
{"smiles": "CC(C)(C)NC(=O)c1cc(NC(=O)c2ccco2)cc(NC(=O)c2ccco2)c1", "Potency": "inactive"}
{"smiles": "CC1=C(C(=O)Nc2ccccc2)C(c2cccs2)C(C#N)=C(SCC#N)N1", "note": "(stereo not given)", "Potency": "inactive"}
{"smiles": "COc1ccccc1NC(=O)c1cc(S(=O)(=O)NCCc2ccccc2)ccc1F", "Potency": "inactive"}
{"smiles": "COc1ccc(CNC(=O)c2ccc3oc(C(C)C)nc3c2)cc1", "Potency": "15.1 µM (active)"}
{"smiles": "CCc1nc2nc(C)cc(Nc3ccc(F)c(Cl)c3)n2n1", "Potency": "inactive"}
{"smiles": "CCOc1ccc(NS(=O)(=O)c2ccc(Cl)c(C(=O)N(C)Cc3cccnc3)c2)cc1", "Potency": "inactive"}
{"smiles": "O=C(NCc1cccnc1)c1nc(-c2cccs2)no1", "Potency": "inactive"}
{"smiles": "C/C(N)=C(/C#N)C(=O)COC(=O)C1=NN(c2ccccc2)C(=O)CC1", "Potency": "inactive"}
{"smiles": "CCOc1ccc(N2CC(C)Cn3c2nc2c3c(=O)n(Cc3c(F)cccc3Cl)c(=O)n2C)cc1", "note": "(stereo not given)", "Potency": "inactive"}
{"smiles": "O=C(O)C1CCCN1S(=O)(=O)c1ccc(Br)cc1", "note": "(stereo not given)", "Potency": "inactive"}
{"smiles": "CC(O)c1cccc(NC(=O)Cc2cccc3ccccc23)c1", "note": "(stereo not given)", "Potency": "inactive"}
{"smiles": "CCn1c(CSc2nc(C)cc(C)n2)nnc1SCC(N)=O", "Potency": "inactive"}
{"smiles": "COc1ccc(N=C(C)c2sc3ccccc3c2O)cc1", "Potency": "0.601 µM (active)"}
{"smiles": "COc1ccccc1CNC(=O)CCCN1C(=O)NC2(CCCC2)C1=O", "Potency": "inactive"}
{"smiles": "O=C(c1ccc(Cl)cc1)n1nc(-c2cccnc2)nc1NCc1ccc(F)cc1", "Potency": "inactive"}
{"smiles": "COn1c(-c2ccc(Cl)cc2Cl)nc2ncccc21", "Potency": "inactive"}
{"smiles": "Cc1cccc(C)c1-n1c(C)cc(/C=C2\\C(=O)NN(c3ccccc3)C2=O)c1C", "Potency": "3.38 µM (active)"}
{"smiles": "COc1ccc2c(c1OC)C(=O)N(c1ncn[nH]1)C2", "Potency": "inactive"}
{"smiles": "O=C(N/N=C/c1c[nH]c2ccccc12)c1cc2ccccc2o1", "Potency": "13.5 µM (active)"}
{"smiles": "O=C(CN1CCN(c2ccccn2)CC1)NC1CCCCC1", "Potency": "inactive"}
{"smiles": "CCOC(=O)c1ccc(NC(=O)C2CC(=O)NC(=Nc3ccc(C)c(C)c3)S2)cc1", "note": "(stereo not given)", "Potency": "inactive"}
{"smiles": "O=C(NCc1ccccn1)c1cc(-c2ccccc2Cl)on1", "Potency": "10.7 µM (active)"}
{"smiles": "CC(=O)NC12CC3CC(C1)CC(C(=O)N1CCN(C(=O)c4ccco4)CC1)(C3)C2", "Potency": "inactive"}
{"smiles": "Cc1cnc(NC(=O)c2ccccn2)s1", "Potency": "2.69 µM (active)"}
{"smiles": "CC(C)c1ccc(NC(=O)c2ccc3c(O)c(S(=O)(=O)c4ccccc4)c(=O)[nH]c3c2)cc1", "Potency": "1.51 µM (active)"}
{"smiles": "Cc1ccc2nc(COc3cccc(NC(=O)c4cccc(Cl)c4)c3)cc(=O)n2c1", "Potency": "inactive"}
{"smiles": "COc1ccc([C@H]2CC(=O)C=C(c3ccc(CO)cc3)C2)cc1", "Potency": "inactive"}
{"smiles": "CCOc1ccc2c(c1)cc(CN(C(=O)CC)C1CCCCC1)c1nnnn12", "Potency": "inactive"}
{"smiles": "CCOC(=O)c1[nH]c(C)c(CCC(=O)N2CCN(c3ccccc3)CC2)c1C", "Potency": "inactive"}
{"smiles": "COc1ccc(C(=O)/C=C/c2cccnc2)c(OC)c1", "Potency": "19 µM (active)"}
{"smiles": "COc1ccc([C@H]2CC(=O)C=C(c3ccc(C)cc3)C2)cc1", "Potency": "inactive"}
{"smiles": "CC(=O)c1cccc(NC(=S)N2CCN(S(C)(=O)=O)CC2)c1", "Potency": "inactive"}
{"smiles": "C=CCc1cccc2cc(C(=O)Nc3ccc(NC(C)=O)cc3)c(=O)oc12", "Potency": "inactive"}
{"smiles": "COc1ccc(CNC(=O)Cn2nnc(-c3ccccc3F)n2)cc1", "Potency": "inactive"}
